Sampled rows, rich in hits. Any-hit rate of the full collection: about 6.8%.
KB-3-1 cytotox = KB-3-1 parental cell cytotoxicity | KB-3-1 viability, CellTiter-Glo ATP luminescence, 72 h | Potency, µM (highest dose often 46.1 µM), most hits filed as cytotoxic | 400,000 compounds, 1.4% hits | AID 1347075; also: nearly all actives have a fitted effect of over 60% in size
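Using CellTiter-Glo luminescence, growth of non-resistant KB-3-1 adenocarcinoma cells is assessed 72 h after pin-tool compound addition at 37 °C. Normalized responses across the concentration series yield fitted curves.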
TSG101-PTAP inh = blocks PTAP/TSG101 interaction to inhibit HIV-1 budding. Q99816. Fluorescence polarization, FITC-PTAP peptide / Tsg101 binding. Potency, µM (top dose mostly 115 µM), most hits filed as inhibitors. 340,000 tested, under 10 active. AID 493005; active = well fitted inhibition curve with a large enough effect in the main read-out, with a control signal flat, not every such curve was filed as active; inconclusive = small, poorly fitted or top-dose-only effect, or effect the other way, or a change in a side signal; inactive = no such curve, though single readings can be large or run the other way
Target sequence (Q99816 whole entry, looked up): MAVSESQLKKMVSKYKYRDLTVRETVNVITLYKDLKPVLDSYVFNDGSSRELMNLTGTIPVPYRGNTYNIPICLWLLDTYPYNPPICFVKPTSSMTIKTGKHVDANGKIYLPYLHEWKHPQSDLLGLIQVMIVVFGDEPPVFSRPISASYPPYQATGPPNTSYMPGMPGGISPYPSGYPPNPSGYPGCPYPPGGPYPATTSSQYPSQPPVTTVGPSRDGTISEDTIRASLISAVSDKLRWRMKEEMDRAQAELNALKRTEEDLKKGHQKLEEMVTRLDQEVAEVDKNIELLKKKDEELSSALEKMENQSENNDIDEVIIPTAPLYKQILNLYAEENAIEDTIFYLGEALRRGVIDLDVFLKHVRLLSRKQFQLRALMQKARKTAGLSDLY
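Steps: Tsg101 binding domain dispensed (10 uM final), compounds pinned in DMSO, FITC-labeled PTAP-motif peptide added (50 nM final); after 20 min binding at room temperature, polarization measured.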
MCF10A rereplic = induces DNA re-replication in MCF 10a normal breast cells; MCF 10A DNA re-replication, Hoechst nuclear intensity, 48 h; Potency, µM (doses to about 46.1 µM), most hits filed as activators; 350,000 compounds, 2.9% hits; AID 624296; also: nearly all actives have a fitted effect of over 50% in size
PINK1 expr mod = changes PINK1 expression; AID 624263; Potency, µM (titrated, usually from 76.6 µM), usual class: activators; 410,000 compounds, 0.2% hits; PINK1 immunofluorescence, high-content cytometry, 24 h; active = well fitted activation curve with a large enough effect; inconclusive = small, poorly fitted or top-dose-only effect; cell line not stated here; also: nearly all actives have a fitted effect of over 65% in size
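Cells are seeded, rested 12 hours, then given compound at five concentrations or DMSO for 24 hours. After fixation, blocking and antibody staining, PINK1 amount and mitochondrial localization are scored; CCCP serves as control.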
SW480 rerep = induces DNA re-replication in SW480 colon adenocarcinoma cells | Potency, µM (highest dose often 46.1 µM), usual class: activators | 340,000 compounds, 1.8% hits | AID 624297 | SW480 DNA re-replication, Hoechst DNA content imaging, 48 h; also: nearly all actives have a fitted effect of over 55% in size
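First, 250 cells per well were seeded. Next, compound or vehicle (23 nL) was pinned in, plates sat 48 hr at 37 C. Finally Hoechst was added for 40 min before fluorescence scanning.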
KB-V1 MDR tox = KB-V1 MDR subline cytotoxicity; KB-V1 MDR cells viability, CellTiter-Glo, 72 h; Potency, µM (highest dose often 46.1 µM), most hits filed as cytotoxic; 400,000 compounds, 3.4% hits; AID 1347076; also: nearly all actives have a fitted effect of over 60% in size
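In this primary screen, KB-V1 cells overexpressing P-gp are incubated with library compounds (lowest to highest concentration) for 72 h at 37 degrees C before a luminescent ATP viability read.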
Numbers stand for hits; . = inactive; ? = inconclusive; / = no result shown. Unless noted, calls follow the shape of the dose curve; as a rule, active = well fitted curve in the direction sought with a large enough effect; inconclusive = small, poorly fitted or top-dose-only effect, or another doubt; inactive = no such curve, though single readings can be large; an effect the other way counts as inactive or inconclusive.

SMILES	KB-3-1 cytotox	TSG101-PTAP inh	MCF10A rereplic	PINK1 expr mod	SW480 rerep	KB-V1 MDR tox
CCN(CC)c1ccc(NC(=O)c2cccc(F)c2)c(C)c1	5.8µM	.	?	.	18µM	?
CC1OC2(C)OC(=N)C1(C#N)C(C#N)(C#N)C2c1ccccc1 (stereo not drawn)	.	.	?	.	.	.
O=[N+]([O-])c1nn(-c2ccccc2)n(O)c1=NC1CCN(Cc2ccccc2)CC1	.	.	?	.	10.3µM	?
Cc1ccc(CNC(=O)c2c(Nc3c(C)cccc3C)sc(C(=O)c3ccccc3)c2N)cc1	?	/	/	.	/	?
NCCCN(Cc1ccc(Cl)c(Cl)c1)c1ccccn1	/	/	/	.	/	/
O=C(CN1CCCCC1)Nc1ccccc1Oc1ccccc1	.	.	18.4µM	.	.	.
Cc1cccn2c(=O)c3cc(C(=O)NC4CCCC4)c(=N)n(C4CCCC4)c3nc12	?	.	3.5µM	.	7.1µM	?
Cc1cccc(NC(=O)CSc2cn(CC(=O)N3CCOCC3)c3ccccc23)c1C	/	/	/	.	/	/
CCCOc1ccc(Br)cc1CSC(=N)N	8.2µM	.	.	.	.	.
N#C/C(=C/c1ccc(N2CCCCC2)o1)C(=O)Nc1ccc(Cl)cc1	.	.	.	13µM	.	.
Cc1ccc2nc(NC(=O)CSc3nccn3Cc3ccccc3)sc2c1	.	/	/	.	/	.
COc1cc(-c2nnc(NC(=O)CCS(=O)(=O)c3ccccc3)o2)cc(OC)c1OC	.	.	18µM	.	?	.
COc1ccc(NC(=O)C2=C(C)Nc3nc(SCc4ccccc4C)nn3C2c2cc(OC)c(O)c(OC)c2)cc1 (stereo not drawn)	.	/	/	.	/	.
CN(C)c1ccc(/C=N/NC(=O)c2ccccc2Cl)cc1	?	.	21µM	.	2.6µM	?
COc1cccc(/C=N/NC(=O)c2c(C)nc3ccc(Cl)cn23)c1O	?	.	?	.	0.259µM	?
Fc1cccc(Cl)c1C1SCc2nc3ccccc3n21 (stereo not drawn)	23µM	/	/	.	/	23µM
CC(C)c1nc2ccccc2n1CC(O)COC1CCCCC1 (stereo not drawn)	.	.	.	.	.	?
Cc1nnc(-n2ncc(C#N)c2N)c2nn(-c3cccc(Cl)c3)c(C)c12	.	.	.	/	.	.
CC(C)Nc1nc2c(-c3cccc(Br)c3)nnn2c2ccccc12	.	/	/	.	/	.
CCOC(=O)Cn1c(CN2CCN(c3ccc(OC)cc3)CC2)nc2c1c(=O)[nH]c(=O)n2C	/	/	/	.	/	/
COc1ccc(N2CCN(c3cc(C)c4ccc(C)cc4n3)CC2)cc1	.	.	20.6µM	.	.	?
O=C(c1cccc(S(=O)(=O)NCc2ccccc2)c1)N1CCCC1	.	.	.	.	.	.
O=C(NCCc1cn2ccccc2n1)c1cc(COc2ccc3ncccc3c2)on1	?	.	?	.	.	8.2µM
Cc1cccc(Cn2c(SCc3ccc(C(=O)NCc4ccccc4F)cc3)nc3cccnc32)c1	?	/	/	.	/	15µM
CCn1c(SCc2ccc(F)cc2Cl)nc(=O)c2c(C(=O)OC)cc(C3CC3)nc21	.	/	/	.	/	.
SMILES	KB-3-1 cytotox	TSG101-PTAP inh	MCF10A rereplic	PINK1 expr mod	SW480 rerep	KB-V1 MDR tox
COCCCNC(=O)CN1C(=O)c2c(c3ccccc3n2C)C1c1ccc(OC)cc1 (stereo not drawn)	.	/	/	.	/	.
Cc1cc(C(=O)N2CCCC(CO)(Cc3ccc(F)cc3)C2)c(C)o1 (stereo not drawn)	.	.	23µM	.	?	?
Cc1cccc(CSC2=NCCN2C(=O)c2ccc(S(=O)(=O)N(C)C)cc2)c1	.	.	.	.	29µM	.
Cc1cc2nc(-c3ccc(OCc4ccccc4F)cc3)cc(C(F)(F)F)n2n1	.	/	/	.	/	?
COc1ccc(C2(C)NC(=O)N(CC(=O)c3cc(C)n(C4CC4)c3C)C2=O)cc1OC (stereo not drawn)	?	.	.	.	.	23µM
CCOc1c(Cl)cc(/C=N/NC(N)=S)cc1OC	.	.	.	.	.	7.3µM
O=c1cc(NCCO)c2ccccc2o1	.	.	.	.	.	.
O=C(Nc1cccc(Br)c1)c1ccc(Cl)c(S(=O)(=O)N2CCOCC2)c1	?	.	.	.	.	4.6µM
COC(=O)C1=C(C)N(Cc2ccccc2)C(=O)N[C@H]1c1ccc(Br)cc1	.	.	?	.	.	.
O=C(NCc1ccccc1)c1cccc(NC(=O)c2ccco2)c1	10.3µM	.	?	.	.	8.2µM
O=c1cnc2cnc(Oc3ccccc3)nc2n1C[C@H]1CCCO1	/	/	/	.	/	/
CCOc1ccc(C(=O)c2cn(CC(=O)Nc3ccc(F)cc3)c3cc4c(cc3c2=O)OCCO4)cc1	.	/	/	.	/	?
Cc1ccccc1N=C(c1ccccc1)C1C(=O)c2ccccc2C1=O	?	/	/	.	/	20.6µM
O=C(c1cc2c(=O)[nH]c3ccccc3c2s1)N1CCN(c2ccc(F)cc2)CC1	.	/	/	.	/	.
Cc1cccc(-n2cnc3sc(C)c(C)c3c2=O)c1	.	.	.	.	.	.
Cc1ccn2cc(CSc3ccccc3)nc2c1	.	.	.	.	.	.
Cc1ccc(C)c(S(=O)(=O)N2CCCCC2CCNC(=O)C(=O)NC2CCCC2)c1 (stereo not drawn)	.	.	?	.	.	?
COCCCn1c(=N)c(S(=O)(=O)c2ccccc2)cc2c(=O)n3cccc(C)c3nc21	.	/	/	.	/	?
CCOC(=O)c1c2ccc(OCC(=O)N/N=C/c3ccc(C)cc3)cc2n2ccccc12	?	?	2.6µM	.	?	?
COc1ccc2c(c1)c1nc3ccccc3nc1n2CCn1c(=O)oc2ccccc21	.	?	.	4µM	.	.
Cc1ccc(C)c(N2CCN(C(=O)C(C)n3c(C)c4cnn(-c5ccccc5)c(=O)c4c3C)CC2)c1 (stereo not drawn)	.	/	/	.	/	.
Cc1cc(=O)n2nc(N3CCC(C(=O)Nc4c(C)cccc4C)CC3)sc2n1	.	/	/	.	/	.
COc1cc(/C=C(\C#N)c2ccccn2)ccc1OCc1ccccc1	.	.	.	.	.	.
COc1ccc(NC(=O)C(=O)NCCc2ccc(OC)c(OC)c2)c(OC)c1	.	/	/	.	/	.
O=C(Nc1ccccc1N1CCN(C(=O)c2ccc(Cl)cc2)CC1)c1ccc([N+](=O)[O-])o1	20.6µM	.	?	.	16.4µM	?
CC1CCC2(C1)N=C(Nc1nc3ccccc3o1)NC1=C2C(=O)CCC1 (stereo not drawn)	.	/	/	/	/	.
CCN(CC)C(=O)CSc1nnc2nnc3cc(C)ccc3n12	.	.	.	.	.	21µM

Screening data as filed in PubChem BioAssay.
